The sample as a whole holds a higher share of hits than the screen did.
TTR transcr act: TTR transcription activators in neuroblastoma reporter cells, primary screen, cell-based, luminescence, SH-SY5Y, TTR promoter Gaussia luciferase; 100% = recombinant luciferase protein wells; activation, % at 16.7 µM; 92,000 tested, 1.3% active;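 active = activation above the mean of all tested compounds plus 3 SD, cut at about 9.5% in these data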;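 also: cells exposed to compounds for one day before reading; 0% = median of all test compound wells on the plate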
TTR inh HuH7: TTR promoter reporter inhibitors in hepatoma cells, counter-screen for TTR transcription activator project, cell-based, luminescence, HuH7 hepatoma | shares compounds with TTR transcr act | HuH7 TTR promoter-Gaussia luciferase reporter | inhibition, % at 16.7 µM | 1,100 tested, 4% active | AID 1117279, 2014;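 active = average inhibition above the solvent-only control wells' mean plus 3 SD, cut at about 15% in these data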;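 also: 0% = cells with DMSO only and 100% = cells with inhibitor control FD; inhibitors lower well luminescence so higher value means more inhibition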
TTR up confirm: TTR transcription activators, retest, confirmation, cell-based, luminescence, SH-SY5Y, triplicate. shares compounds with TTR transcr act. SHSY5Y TTR promoter Gaussia luciferase; 100% = purified Lucia enzyme wells, no cells. activation, % at 16.7 µM. 1,100 tested, under 10 active. AID 1117280, 2014;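 active = mean activation above a set limit taken from the earlier primary screen, cut at about 11% in these data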;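 also: 0% = DMSO-treated cells and 100% = recombinant Lucia luciferase without cells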
* = called active by the depositor.

SMILES	TTR transcr act	others
COc1ccccc1N1CCN(C(=O)C(CC(C)C)NC(=O)C2CCCCC2)CC1 (stereo not given)	21*	TTR inh HuH7=-10;TTR up confirm=0
CCC[C@H]1[C@@H](OC(=O)NCCc2c[nH]c3ccccc23)CC[C@@]23CCCN2C(=O)CCC[C@@H]13	-1
COc1ccc(/C=C(\C#N)C(=O)OCCNC(=O)c2ccncc2)cc1	6
O=C(NC1CC[C@@]23CCCN2C(=O)CCC[C@H]3C1)c1ccccc1 (stereo not given in full)	0
CCc1cccc(NS(=O)(=O)c2ccc3c(c2)NC(=O)CC(=O)N3)c1	0
COc1ccc(/C=C/C(=O)Nc2ccc(OC)cc2[N+](=O)[O-])cc1	13*	TTR inh HuH7=0;TTR up confirm=2
CCn1nc(NS(=O)(=O)c2ccc(NC(C)=O)cc2)c2cc3ccccc3nc21	0
COc1ccc(Oc2c(-c3cccs3)cnn(-c3ccc(C)cc3)c2=O)cc1	0
O=C(N[C@@H](Cc1ccc(Br)cc1)C(=O)O)OCC1c2ccccc2-c2ccccc21	0
NC(=O)CC(NC(=O)Cc1ccc(Br)cc1)c1ccc(NC2CCCC2)c([N+](=O)[O-])c1 (stereo not given)	2
CC(=O)OCCC(CC(C)C)NC(=O)[C@H](CC(C)C)NC(=O)OCc1ccccc1 (stereo not given in full)	-1
C[C@H]1CN(S(=O)(=O)C(C)(C)C)[C@@H](CCO)/C1=C\CCO	2
On1c(-c2ccccc2)nc2ccccc21	11*	TTR inh HuH7=-8;TTR up confirm=0
Cc1ccc2nc(SCCC#N)nc(C)c2c1	-3
Cc1cc(C(=O)N/N=C/c2cccc(OC(=O)c3cccc(Br)c3)c2)n[nH]1	-2
COc1ccc(Oc2c(Cl)cnn(-c3cc(C)cc(C)c3)c2=O)cc1	2
COc1ccc(C(=O)N/N=C/c2ccc(OC(=O)c3cccc4ccccc34)c([N+](=O)[O-])c2)cc1	-3
CN(C)S(=O)(=O)c1cccc(NC(=O)COC(=O)c2c[nH]c(=O)[nH]c2=O)c1	0
COc1ccc(C(=O)CSc2ccc(-c3ccccc3)nn2)cc1	0
C[C@H]1[C@@H](OC(=O)Nc2ccc(C(F)(F)F)cc2)CC[C@@]23CCCN2C(=O)CCC[C@@H]13	0
Cc1cc(C)n(CC(O)COc2cccc(OCC(O)Cn3nc(C)cc3C)c2)n1 (stereo not given)	-4
O=C(Nc1ccc(C(O)(C(F)(F)F)C(F)(F)F)cc1)c1ccc(F)cc1Cl	-2
Cc1cc(C)n(CC2CC(=O)N(c3ccc(Cl)c(Cl)c3)C2=O)n1 (stereo not given)	12*	TTR inh HuH7=-11;TTR up confirm=0
COc1ccccc1C(=O)C1CCCN(C(=O)c2cc(CC(C)C)nc(C)n2)C1 (stereo not given)	19*	TTR inh HuH7=-15;TTR up confirm=0
COc1ccc2cc3c(N)nn(C(=O)c4ccccc4[N+](=O)[O-])c3nc2c1	26*	TTR inh HuH7=26*;TTR up confirm=-1
SMILES	TTR transcr act	others
CCCNC(=O)c1csc(Nc2cccc3ccccc23)n1	0
C[C@H]1[C@@H](N(C)C)CC[C@@]23CCCN2C(=O)CCC[C@@H]13	0
Cc1ccc(/C=N/n2c(-c3ccncc3)n[nH]c2=S)cc1	1
O=C(CC(=O)c1ccccc1)Nc1cc([N+](=O)[O-])ccc1Cl	3
Cn1cnnc1SCc1ccccc1	18*	TTR inh HuH7=-11;TTR up confirm=0
CCc1nc2ccc(C(=O)Nc3cccc(NS(C)(=O)=O)c3)cn2c1N(CC)Cc1cccc(Br)c1	0
Cc1cccc(C(=O)N[C@@H]2CC[C@@]34CCCN3C(=O)CCC[C@H]4[C@H]2C)c1	0
CN(C)c1ccc(C(=O)OCC(=O)N2CCCC2)cc1	13*	TTR inh HuH7=-15;TTR up confirm=-1
Cc1cc(-c2cc(-c3ccc(Cl)cc3)on2)nc(NC2CCCC2)n1	9.8*	TTR inh HuH7=-3;TTR up confirm=1
C=CS(=O)(=O)N(Cc1ccc(C)cc1)[C@@H](CO)C(=O)OC	0
COc1ccc2c(c1)[C@@]1(NCCc3c1[nH]c1ccc(OC)cc31)C(=O)N2C	0
COC(=O)C1CN(CCO)CCS(=O)(=O)N1Cc1cccc(Cl)c1 (stereo not given)	0
CCOC(=O)NC(CC(=O)O)c1ccc(OC)c(OC)c1 (stereo not given)	9.7*	TTR inh HuH7=6;TTR up confirm=-1
COC(=O)[C@]12C[C@H](CC(=O)NCc3ccc(OC)c(OC)c3)C(=O)N(CCc3ccc(OC)c(OC)c3)C1=C[C@H](C1CCCC1)O[C@@H]2C	-1
COC(=O)[C@@]12CCCCC3=C1N(CCC3)C(=O)[C@H]2CC(=O)NCCC(C)C	0
O=C(Cc1ccccc1)c1c[nH]c(C(=O)NCc2ccncc2)c1	2
C[C@H]1C2CC(OC(=O)Nc3ccc(F)cc3)C(C2)[C@H]2CCCCN21 (stereo not given in full)	1
O=C(OCC#CCSc1nnc(-c2cccc3ccccc23)o1)C1CC1	0
O=C(CSc1nnc(CNC(=O)c2cccc(C(F)(F)F)c2)o1)NCc1ccco1	4
C[C@H]1C2CC(OC(=O)NCc3ccccc3)C(C2)[C@H]2CCCCN21 (stereo not given in full)	1
CC(=O)c1csc(-c2ccccc2)n1	-1
NNS(=O)(=O)c1ccc(Cc2ncc(C(F)(F)F)cc2Cl)s1	3
Cc1cc(SCC(=O)N/N=C/c2ccc(O)c(O)c2)c(C)cc1Br	4
COc1ccc(Cc2nnc(NC(=O)c3ccc(OC(C)=O)cc3)s2)cc1OC	5
CCc1c(C)n([O-])c2c([n+]1=O)CCC2	12*	TTR inh HuH7=-17;TTR up confirm=0
SMILES	TTR transcr act	others
Cc1ccc([N+](=O)[O-])cc1NC(=O)Cc1cccs1	0
O=C1N2CCc3ccccc3C2CS(=O)(=O)N1CCc1ccccc1 (stereo not given)	-1
C[C@H](NC(=O)OCc1ccccc1)P(=O)(O)O	-1
O=C(Nc1ccc(F)cc1)OCc1cn(Cc2c(F)cccc2F)nn1	0
Cc1ccc(C(=O)NC2CCCCN(Cc3ccc(Cl)cc3)C2=O)c(C)c1 (stereo not given)	1
CCCCn1c(N)c(N(CC(C)C)C(=O)C2CC(=O)N(c3ccc(C)cc3)C2)c(=O)[nH]c1=O (stereo not given)	0
O=C(Nc1nnc(-c2ccccc2)o1)c1nc2ccccc2s1	15*	TTR inh HuH7=-12;TTR up confirm=2
O=C(OCc1cn(Cc2cccc(Cl)c2)nn1)N1CCOCC1	0
O=C(c1ccc(Cl)c(Cl)c1)N1CCN(c2ccnc3cc(Cl)ccc23)CC1	-3
NC(=O)CC(NC(=O)Cc1ccc(Br)cc1)c1ccc(NC2CCCCCC2)c([N+](=O)[O-])c1 (stereo not given)	10*	TTR inh HuH7=-8;TTR up confirm=0
O=C(NCC(c1ccccc1)c1ccccc1)[C@H](Cc1ccccc1)NC1(C(=O)NC2CCCCC2)CCOCC1	-1
NC(=O)c1c(N)[nH]c(C(=O)c2ccccc2)c1-c1ccccn1	0
CC1=CC(=O)C(C(C)C)=C/C1=N\OS(=O)(=O)c1ccccc1	-6

Compound activity from PubChem BioAssay.
